Reference: the supplement of paper PMC9023506
Structures can show the parent of a compound that is named as a salt.

Assays:
Conditions in all cases: 10 µM; exposure time: 3 h pre-incubation + 3 h imaging
[1] = test system: Danio rerio larvae (5 dpf); assay: activity during first hour (no stimuli), difference vs DMSO (percentage points (treated minus DMSO)); higher = more of the behaviour than the DMSO vehicle control
How it was run: (§1)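 Five-days-post-fertilisation wild-type zebrafish larvae were held in 96-well ProxiPlates and exposed to each library drug at a final 10 µM, diluted 1000× from DMSO stocks into egg water, with 48 larvae per drug. Exposure lasted 3 h before and 3 h during imaging at 28.5 °C, with images taken every 6 s across a 3-h program of rest, moving coloured lines and acoustic pulses. An ImageJ macro scored movement and upper-half location, and each behaviour score is the treated-group mean minus the vehicle-group mean, expressed in percentage points.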

[2] = test system: Danio rerio larvae (5 dpf); assay: optomotor response to green moving lines, difference vs DMSO (percentage points (treated minus DMSO)); higher = more of the behaviour than the DMSO vehicle control
How it was run: as §1

[3] = test system: Danio rerio larvae (5 dpf); assay: habituation to 1-s acoustic pulses, difference vs DMSO (percentage points (treated minus DMSO)); higher = more of the behaviour than the DMSO vehicle control
How it was run: as §1

[4] = test system: Danio rerio larvae (5 dpf); assay: excitability to 1-s acoustic pulses, difference vs DMSO (percentage points (treated minus DMSO)); higher = more of the behaviour than the DMSO vehicle control
How it was run: as §1

[5] = test system: Danio rerio larvae (5 dpf); assay: activity during period 15 (no stimuli), difference vs DMSO (percentage points (treated minus DMSO)); higher = more of the behaviour than the DMSO vehicle control
How it was run: as §1

[6] = test system: Danio rerio larvae (5 dpf); assay: optomotor response to blue moving lines, difference vs DMSO (percentage points (treated minus DMSO)); higher = more of the behaviour than the DMSO vehicle control
How it was run: as §1

[7] = test system: Danio rerio larvae (5 dpf); assay: optomotor response to fast red moving lines, difference vs DMSO (percentage points (treated minus DMSO)); higher = more of the behaviour than the DMSO vehicle control
How it was run: as §1

[8] = test system: Danio rerio larvae (5 dpf); assay: startle response to 20-s acoustic pulses, difference vs DMSO (percentage points (treated minus DMSO)); higher = more of the behaviour than the DMSO vehicle control
How it was run: as §1

[9] = test system: Danio rerio larvae (5 dpf); assay: optomotor response to red moving lines, difference vs DMSO (percentage points (treated minus DMSO)); higher = more of the behaviour than the DMSO vehicle control
How it was run: as §1

CCCCCOC(=O)Nc1nc(=O)n([C@@H]2O[C@H](C)[C@@H](O)[C@H]2O)cc1F [Capecitabine]
activity during first hour [1]: 6.31

CCOC(=O)C1=C(C)NC(C)=C(C(=O)OC)C1c1cccc(Cl)c1Cl (configuration not stated) [Felodipine]
activity during first hour [1]: -12.9 | optomotor response to green moving lines [2]: -6.01

CC(C)C(=O)Nc1ccc([N+](=O)[O-])c(C(F)(F)F)c1 [Flutamide]
habituation to 1-s acoustic pulses [3]: -15.5 | excitability to 1-s acoustic pulses [4]: -5.4 | activity during period 15 [5]: -0.963 | activity during first hour [1]: -9.59 | optomotor response to blue moving lines [6]: -17.2 | optomotor response [7]: -21.1

COc1c(C)c2c(c(O)c1C/C=C(\C)CCC(=O)OCCN1CCOCC1)C(=O)OC2 [Mycophenolate mofetil]
habituation to 1-s acoustic pulses [3]: 0.172 | activity during first hour [1]: -1.93 | optomotor response to blue moving lines [6]: 16.8 | startle response to 20-s acoustic pulses [8]: 3.73 | optomotor response [7]: 2.27

CC(C)Nc1cccnc1N1CCN(C(=O)c2cc3cc(NS(C)(=O)=O)ccc3[nH]2)CC1 [Delavirdine mesylate]
activity during period 15 [5]: -4.9 | activity during first hour [1]: -1.59 | optomotor response to blue moving lines [6]: -0.42 | optomotor response to green moving lines [2]: -4.7 | optomotor response [7]: -17

C[C@H]1C[C@@H]2[C@H]([C@@H](O)C[C@@]3(C)[C@H]2CC[C@]3(O)C(=O)CO)[C@@]2(C)C=CC(=O)C=C12 [Methylprednisolone]
optomotor response to red moving lines [9]: -1.93 | activity during first hour [1]: 0.814 | startle response to 20-s acoustic pulses [8]: -0.0848

CN1CCC[C@@H]1Cc1c[nH]c2ccc(CCS(=O)(=O)c3ccccc3)cc12 [Eletriptan hydrobromide]
habituation to 1-s acoustic pulses [3]: 10.1 | optomotor response to red moving lines [9]: 4.39 | activity during period 15 [5]: -0.424 | activity during first hour [1]: 4.26 | optomotor response to green moving lines [2]: 6.81

CCCN(CCc1cccs1)[C@H]1CCc2c(O)cccc2C1 [Rotigotine hydrochloride]
activity during first hour [1]: -26.8

COc1ccccc1OCCNCC(O)COc1cccc2[nH]c3ccccc3c12 (configuration not stated) [Carvedilol]
habituation to 1-s acoustic pulses [3]: 2.04 | optomotor response to red moving lines [9]: 1.15 | activity during period 15 [5]: -6.43 | activity during first hour [1]: -9.72 | startle response to 20-s acoustic pulses [8]: 4.96 | optomotor response [7]: -10.6

N[C@@H]1[C@H]2CN(c3nc4c(cc3F)c(=O)c(C(=O)O)cn4-c3ccc(F)cc3F)C[C@@H]12 [Trovafloxacin mesylate]
habituation to 1-s acoustic pulses [3]: -3.6 | optomotor response to red moving lines [9]: 4.89 | activity during first hour [1]: 5.81 | optomotor response [7]: -4.84

CCCCNc1cc(C(=O)O)cc(S(N)(=O)=O)c1Oc1ccccc1 [Bumetanide]
excitability to 1-s acoustic pulses [4]: 3.02 | optomotor response to red moving lines [9]: 19.3 | activity during first hour [1]: 3.74 | optomotor response to blue moving lines [6]: 3.8 | optomotor response [7]: -7.16

O=C(O)c1cc(/N=N/c2ccc(S(=O)(=O)Nc3ccccn3)cc2)ccc1O [Sulfasalazine]
activity during first hour [1]: 13.5

CN1CC(=O)N2[C@H](c3ccc4c(c3)OCO4)c3[nH]c4ccccc4c3C[C@@H]2C1=O [Tadalafil]
habituation to 1-s acoustic pulses [3]: -1.05 | optomotor response to red moving lines [9]: -0.75 | activity during first hour [1]: 11 | optomotor response to green moving lines [2]: -0.909 | optomotor response [7]: -10.2

COC(=O)C1=C(C)NC(C)=C(C(=O)OC(C)C)C1c1cccc2nonc12 (configuration not stated) [Isradipine]
excitability to 1-s acoustic pulses [4]: 19.8 | optomotor response to red moving lines [9]: -7.63 | activity during first hour [1]: 0.0385
